# Source: ChEMBL document CHEMBL1961873, “Compounds: GSK PKIS; Assays: Nanosyn kinase panel” (2012)
# Key:
# [1] = molecular target: Calcium/calmodulin-dependent protein kinase type II subunit alpha (Homo sapiens) (UniProt Q9UQM7); settings: at 1 µM;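 note: reported value is a mean percent inhibition of CAMK2A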
# [2] = molecular target: Calcium/calmodulin-dependent protein kinase type II subunit delta (Homo sapiens) (UniProt Q13557); settings: at 0.1 µM
# [3] = molecular target: Calcium/calmodulin-dependent protein kinase type II subunit delta (Homo sapiens) (UniProt Q13557); settings: at 1 µM
# [4] = molecular target: T1, Calcium/calmodulin-dependent protein kinase type IV (Homo sapiens) (UniProt Q16566); settings: at 0.1 µM
# T1 sequence (whole entry): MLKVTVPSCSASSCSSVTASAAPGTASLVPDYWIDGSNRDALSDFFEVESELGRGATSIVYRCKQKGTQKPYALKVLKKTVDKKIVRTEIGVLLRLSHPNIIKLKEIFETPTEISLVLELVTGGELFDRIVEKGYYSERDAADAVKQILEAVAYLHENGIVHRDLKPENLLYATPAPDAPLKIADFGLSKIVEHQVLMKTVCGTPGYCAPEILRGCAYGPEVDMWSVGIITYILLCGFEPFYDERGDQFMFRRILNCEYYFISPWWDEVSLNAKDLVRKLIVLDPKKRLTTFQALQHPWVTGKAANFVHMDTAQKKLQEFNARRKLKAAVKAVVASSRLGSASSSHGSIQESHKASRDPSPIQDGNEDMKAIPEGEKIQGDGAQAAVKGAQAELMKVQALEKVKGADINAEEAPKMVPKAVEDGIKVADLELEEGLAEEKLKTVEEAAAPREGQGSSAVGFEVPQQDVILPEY
# [5] = molecular target: T1, Calcium/calmodulin-dependent protein kinase type IV (Homo sapiens); settings: at 1 µM
# [6] = molecular target: T2, Serine/threonine-protein kinase Chk1 (Homo sapiens) (UniProt O14757); settings: at 0.1 µM
# T2 sequence (whole entry): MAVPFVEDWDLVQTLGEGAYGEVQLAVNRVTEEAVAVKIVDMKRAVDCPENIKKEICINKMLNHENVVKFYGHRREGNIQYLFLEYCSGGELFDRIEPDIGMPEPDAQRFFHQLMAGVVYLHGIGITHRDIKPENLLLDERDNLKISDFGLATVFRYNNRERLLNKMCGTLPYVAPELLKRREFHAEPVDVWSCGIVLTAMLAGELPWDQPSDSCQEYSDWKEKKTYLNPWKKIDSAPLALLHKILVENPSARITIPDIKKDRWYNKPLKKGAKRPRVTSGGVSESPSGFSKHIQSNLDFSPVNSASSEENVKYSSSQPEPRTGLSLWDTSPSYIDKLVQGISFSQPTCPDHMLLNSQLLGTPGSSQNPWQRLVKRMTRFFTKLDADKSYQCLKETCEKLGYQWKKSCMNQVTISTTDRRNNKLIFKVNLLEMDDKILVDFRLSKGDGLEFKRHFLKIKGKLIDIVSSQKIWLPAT
# [7] = molecular target: T2, Serine/threonine-protein kinase Chk1 (Homo sapiens); settings: at 1 µM
# [8] = molecular target: Serine/threonine-protein kinase Chk2 (Homo sapiens) (UniProt O96017); settings: at 0.1 µM
# [9] = molecular target: Serine/threonine-protein kinase Chk2 (Homo sapiens) (UniProt O96017); settings: at 1 µM
# [10] = molecular target: Death-associated protein kinase 1 (Homo sapiens) (UniProt P53355); settings: at 0.1 µM
# Death-associated protein kinase 1 (Homo sapiens), sequence (P53355 whole entry, looked up): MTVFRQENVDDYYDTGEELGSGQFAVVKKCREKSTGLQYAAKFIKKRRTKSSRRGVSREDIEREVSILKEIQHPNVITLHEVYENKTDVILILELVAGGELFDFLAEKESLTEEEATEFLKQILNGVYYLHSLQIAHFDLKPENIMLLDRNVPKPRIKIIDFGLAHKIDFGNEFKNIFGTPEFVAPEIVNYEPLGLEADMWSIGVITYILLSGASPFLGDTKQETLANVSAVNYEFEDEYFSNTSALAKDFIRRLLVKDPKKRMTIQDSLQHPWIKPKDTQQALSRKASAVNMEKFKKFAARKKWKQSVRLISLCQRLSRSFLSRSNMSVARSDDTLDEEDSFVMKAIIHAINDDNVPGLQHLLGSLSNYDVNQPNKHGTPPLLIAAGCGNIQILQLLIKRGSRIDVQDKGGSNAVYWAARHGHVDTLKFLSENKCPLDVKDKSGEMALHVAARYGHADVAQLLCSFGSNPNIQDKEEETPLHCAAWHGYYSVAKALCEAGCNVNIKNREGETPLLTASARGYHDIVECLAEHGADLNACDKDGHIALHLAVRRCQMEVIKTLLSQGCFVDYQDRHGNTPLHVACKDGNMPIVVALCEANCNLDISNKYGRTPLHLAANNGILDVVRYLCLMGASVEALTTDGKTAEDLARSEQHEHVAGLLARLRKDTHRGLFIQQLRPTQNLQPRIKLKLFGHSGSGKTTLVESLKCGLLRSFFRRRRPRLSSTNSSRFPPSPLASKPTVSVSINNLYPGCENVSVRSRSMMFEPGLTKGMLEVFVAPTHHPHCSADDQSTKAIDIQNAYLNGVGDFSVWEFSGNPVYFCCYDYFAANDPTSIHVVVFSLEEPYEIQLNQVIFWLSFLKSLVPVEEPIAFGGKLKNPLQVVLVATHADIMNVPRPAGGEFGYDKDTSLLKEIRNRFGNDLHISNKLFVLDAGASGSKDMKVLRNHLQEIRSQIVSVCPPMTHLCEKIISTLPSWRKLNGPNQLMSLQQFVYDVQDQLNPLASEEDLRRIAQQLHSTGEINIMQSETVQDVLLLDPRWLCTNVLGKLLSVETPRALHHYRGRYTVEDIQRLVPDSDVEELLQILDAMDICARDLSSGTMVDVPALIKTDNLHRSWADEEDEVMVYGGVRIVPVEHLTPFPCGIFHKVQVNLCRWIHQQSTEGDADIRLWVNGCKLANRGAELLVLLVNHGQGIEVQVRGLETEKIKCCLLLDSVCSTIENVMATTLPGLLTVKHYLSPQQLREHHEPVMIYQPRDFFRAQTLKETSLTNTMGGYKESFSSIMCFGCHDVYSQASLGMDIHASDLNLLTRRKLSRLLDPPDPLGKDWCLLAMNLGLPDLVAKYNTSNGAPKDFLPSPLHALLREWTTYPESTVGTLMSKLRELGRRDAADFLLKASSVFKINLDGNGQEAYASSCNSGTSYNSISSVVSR
# [11] = molecular target: Death-associated protein kinase 1 (Homo sapiens) (UniProt P53355); settings: at 1 µM
# [12] = molecular target: T3, Serine/threonine-protein kinase DCLK2 (Homo sapiens) (UniProt Q8N568); settings: at 0.1 µM
# T3 sequence (whole entry): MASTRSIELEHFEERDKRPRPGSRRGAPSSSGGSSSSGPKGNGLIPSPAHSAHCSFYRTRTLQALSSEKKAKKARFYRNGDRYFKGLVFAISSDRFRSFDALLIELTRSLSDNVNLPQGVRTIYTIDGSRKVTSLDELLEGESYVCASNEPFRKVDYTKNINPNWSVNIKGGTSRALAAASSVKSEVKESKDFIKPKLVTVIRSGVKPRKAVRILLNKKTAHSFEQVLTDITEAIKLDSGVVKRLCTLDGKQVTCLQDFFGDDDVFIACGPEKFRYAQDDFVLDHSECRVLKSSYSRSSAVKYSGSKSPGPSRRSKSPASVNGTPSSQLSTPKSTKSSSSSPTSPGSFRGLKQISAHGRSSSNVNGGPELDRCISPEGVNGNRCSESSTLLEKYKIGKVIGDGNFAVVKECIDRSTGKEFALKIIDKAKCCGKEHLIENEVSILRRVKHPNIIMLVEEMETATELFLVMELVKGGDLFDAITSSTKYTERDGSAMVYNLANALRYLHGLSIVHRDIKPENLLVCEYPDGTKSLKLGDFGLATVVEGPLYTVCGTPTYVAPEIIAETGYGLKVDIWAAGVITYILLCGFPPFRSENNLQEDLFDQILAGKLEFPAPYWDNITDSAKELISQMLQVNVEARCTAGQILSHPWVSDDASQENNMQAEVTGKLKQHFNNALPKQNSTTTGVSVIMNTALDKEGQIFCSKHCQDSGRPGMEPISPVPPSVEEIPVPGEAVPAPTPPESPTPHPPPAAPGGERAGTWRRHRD
# [13] = molecular target: T3, Serine/threonine-protein kinase DCLK2 (Homo sapiens); settings: at 1 µM
# [14] = molecular target: MAP kinase-activated protein kinase 2 (Homo sapiens) (UniProt P49137); settings: at 0.1 µM
# MAP kinase-activated protein kinase 2 (Homo sapiens), sequence (P49137 whole entry, looked up): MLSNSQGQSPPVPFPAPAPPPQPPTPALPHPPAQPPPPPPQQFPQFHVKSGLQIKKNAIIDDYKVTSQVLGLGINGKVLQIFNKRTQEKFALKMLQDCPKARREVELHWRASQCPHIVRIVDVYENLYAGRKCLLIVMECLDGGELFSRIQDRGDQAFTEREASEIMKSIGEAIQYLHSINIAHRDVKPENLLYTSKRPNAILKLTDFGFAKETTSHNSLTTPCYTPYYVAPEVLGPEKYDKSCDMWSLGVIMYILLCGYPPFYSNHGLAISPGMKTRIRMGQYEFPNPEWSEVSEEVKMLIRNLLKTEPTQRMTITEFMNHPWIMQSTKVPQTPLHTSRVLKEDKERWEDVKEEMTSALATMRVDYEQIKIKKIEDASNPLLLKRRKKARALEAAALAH
# [15] = molecular target: MAP kinase-activated protein kinase 2 (Homo sapiens) (UniProt P49137); settings: at 1 µM
# [16] = molecular target: MAP kinase-activated protein kinase 3 (Homo sapiens) (UniProt Q16644); settings: at 0.1 µM
# MAP kinase-activated protein kinase 3 (Homo sapiens), sequence (Q16644 whole entry, looked up): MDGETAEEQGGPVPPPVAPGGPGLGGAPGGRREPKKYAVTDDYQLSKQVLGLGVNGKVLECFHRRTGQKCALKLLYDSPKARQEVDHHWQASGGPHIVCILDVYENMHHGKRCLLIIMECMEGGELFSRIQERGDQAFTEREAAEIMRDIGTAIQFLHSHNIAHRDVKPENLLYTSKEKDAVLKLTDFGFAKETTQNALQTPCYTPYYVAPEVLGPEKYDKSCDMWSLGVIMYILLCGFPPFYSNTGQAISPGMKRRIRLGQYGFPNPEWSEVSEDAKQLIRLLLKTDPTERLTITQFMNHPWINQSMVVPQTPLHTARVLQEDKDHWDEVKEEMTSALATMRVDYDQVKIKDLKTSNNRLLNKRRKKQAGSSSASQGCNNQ
# [17] = molecular target: MAP kinase-activated protein kinase 3 (Homo sapiens) (UniProt Q16644); settings: at 1 µM
# [18] = molecular target: Serine/threonine-protein kinase MARK1 (Homo sapiens) (UniProt Q9P0L2); settings: at 0.1 µM
# Serine/threonine-protein kinase MARK1 (Homo sapiens), sequence (Q9P0L2 whole entry, looked up): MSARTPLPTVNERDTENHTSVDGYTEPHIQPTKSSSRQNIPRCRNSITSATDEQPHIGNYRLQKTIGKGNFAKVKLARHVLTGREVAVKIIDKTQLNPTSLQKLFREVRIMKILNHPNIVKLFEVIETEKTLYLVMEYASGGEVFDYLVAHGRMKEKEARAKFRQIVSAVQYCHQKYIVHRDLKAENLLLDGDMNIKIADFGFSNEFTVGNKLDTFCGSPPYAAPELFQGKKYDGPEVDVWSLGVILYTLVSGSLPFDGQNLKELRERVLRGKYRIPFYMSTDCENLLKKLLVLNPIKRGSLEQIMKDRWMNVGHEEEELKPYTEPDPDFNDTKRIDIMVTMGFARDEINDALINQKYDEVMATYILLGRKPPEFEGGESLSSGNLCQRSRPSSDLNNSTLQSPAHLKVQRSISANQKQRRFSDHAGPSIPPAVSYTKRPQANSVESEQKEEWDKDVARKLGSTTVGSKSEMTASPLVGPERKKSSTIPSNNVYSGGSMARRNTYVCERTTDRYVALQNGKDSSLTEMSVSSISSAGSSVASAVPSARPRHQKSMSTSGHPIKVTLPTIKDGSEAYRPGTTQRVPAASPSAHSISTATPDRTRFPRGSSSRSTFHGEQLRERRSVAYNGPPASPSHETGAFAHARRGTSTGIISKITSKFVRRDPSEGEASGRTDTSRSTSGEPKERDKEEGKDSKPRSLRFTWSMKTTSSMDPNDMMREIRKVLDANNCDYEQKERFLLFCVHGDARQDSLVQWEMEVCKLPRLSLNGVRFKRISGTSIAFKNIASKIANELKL
# [19] = molecular target: Serine/threonine-protein kinase MARK1 (Homo sapiens) (UniProt Q9P0L2); settings: at 1 µM
# [20] = molecular target: MAP/microtubule affinity-regulating kinase 3 (Homo sapiens) (UniProt P27448); settings: at 0.1 µM;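 note: mean percent inhibition of MARK3 kinase activity, measured within the GSK PKIS screening panel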
# MAP/microtubule affinity-regulating kinase 3 (Homo sapiens), sequence (P27448 whole entry, looked up): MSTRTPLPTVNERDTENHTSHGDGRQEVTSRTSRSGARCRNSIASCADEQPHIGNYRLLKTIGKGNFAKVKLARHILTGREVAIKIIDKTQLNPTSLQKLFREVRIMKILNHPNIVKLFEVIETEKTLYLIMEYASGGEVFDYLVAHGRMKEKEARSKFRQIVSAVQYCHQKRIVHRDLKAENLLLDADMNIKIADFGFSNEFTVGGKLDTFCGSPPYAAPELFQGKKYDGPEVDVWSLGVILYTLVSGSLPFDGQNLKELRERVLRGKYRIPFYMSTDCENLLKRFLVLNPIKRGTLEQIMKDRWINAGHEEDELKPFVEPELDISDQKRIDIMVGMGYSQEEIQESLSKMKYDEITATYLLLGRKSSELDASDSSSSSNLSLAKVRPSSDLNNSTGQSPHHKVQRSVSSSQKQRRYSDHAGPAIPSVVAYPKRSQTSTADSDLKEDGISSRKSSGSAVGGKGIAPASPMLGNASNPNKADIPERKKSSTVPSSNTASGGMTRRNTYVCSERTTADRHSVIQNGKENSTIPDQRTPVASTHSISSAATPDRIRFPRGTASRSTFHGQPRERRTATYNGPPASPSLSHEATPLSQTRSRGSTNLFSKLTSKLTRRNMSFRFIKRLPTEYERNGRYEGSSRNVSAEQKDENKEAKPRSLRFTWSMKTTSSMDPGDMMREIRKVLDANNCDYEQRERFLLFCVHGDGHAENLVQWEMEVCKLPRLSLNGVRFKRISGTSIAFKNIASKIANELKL
# Calcium/calmodulin-dependent protein kinase type II subunit delta (Homo sapiens), sequence (Q13557 whole entry): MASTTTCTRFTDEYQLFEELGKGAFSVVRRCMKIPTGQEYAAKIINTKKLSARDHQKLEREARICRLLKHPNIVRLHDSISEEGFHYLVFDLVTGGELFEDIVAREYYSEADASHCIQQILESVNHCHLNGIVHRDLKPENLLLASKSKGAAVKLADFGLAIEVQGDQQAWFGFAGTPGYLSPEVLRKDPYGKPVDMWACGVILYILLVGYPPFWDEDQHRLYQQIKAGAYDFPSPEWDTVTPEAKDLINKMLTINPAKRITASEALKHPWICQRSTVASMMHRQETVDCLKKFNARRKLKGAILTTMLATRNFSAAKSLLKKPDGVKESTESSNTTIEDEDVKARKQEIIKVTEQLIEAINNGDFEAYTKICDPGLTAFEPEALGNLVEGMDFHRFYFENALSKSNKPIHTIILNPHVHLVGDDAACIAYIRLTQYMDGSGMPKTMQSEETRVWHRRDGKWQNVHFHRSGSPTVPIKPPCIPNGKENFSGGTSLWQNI
# Calcium/calmodulin-dependent protein kinase type II subunit alpha (Homo sapiens), sequence (Q9UQM7 whole entry): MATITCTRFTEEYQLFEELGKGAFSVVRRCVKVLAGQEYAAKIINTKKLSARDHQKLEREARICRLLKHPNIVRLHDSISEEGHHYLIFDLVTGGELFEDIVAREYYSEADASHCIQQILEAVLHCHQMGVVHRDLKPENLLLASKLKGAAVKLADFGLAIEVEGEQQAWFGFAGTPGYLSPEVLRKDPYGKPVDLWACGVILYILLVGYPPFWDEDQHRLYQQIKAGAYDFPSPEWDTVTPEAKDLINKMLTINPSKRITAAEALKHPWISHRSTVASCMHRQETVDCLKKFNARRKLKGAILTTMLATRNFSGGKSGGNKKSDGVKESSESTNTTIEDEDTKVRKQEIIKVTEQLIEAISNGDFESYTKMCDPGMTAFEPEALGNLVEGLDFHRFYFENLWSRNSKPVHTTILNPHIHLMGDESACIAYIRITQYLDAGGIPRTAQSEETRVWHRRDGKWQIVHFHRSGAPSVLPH
SMILES,inhibition [1] [%],inhibition [2] [%],inhibition [3] [%],inhibition [4] [%],inhibition [5] [%],inhibition [6] [%],inhibition [7] [%],inhibition [8] [%],inhibition [9] [%],inhibition [10] [%],inhibition [11] [%],inhibition [12] [%],inhibition [13] [%],inhibition [14] [%],inhibition [15] [%],inhibition [16] [%],inhibition [17] [%],inhibition [18] [%],inhibition [19] [%],inhibition [20] [%]
COc1ccc2cc(-c3c(-c4ccncc4)nc(-c4ccc([S+](C)[O-])cc4)n3C)ccc2c1 (stereo not given),3.37,2.81,3.06,0.45,1.25,3.28,4.03,2.27,2.52,3.27,4.63,0.5,5.77,1,0.92,2.16,2.35,3.1,3.73,2.34
COc1cc(C=NNc2ncnc3c2cnn3-c2ccccc2)ccc1O,5.31,3.65,12.4,-0.28,-1.35,-2.23,-2.87,-3.59,-0.98,-5.64,-5.67,1.34,-4.27,-1.87,-2.21,-3.81,-2.84,2.3,8.38,3.21
O=C(Nc1n[nH]c2nc(-c3ccco3)c(Br)cc12)C1CC1,2.92,3.12,4.6,1.47,2.02,3.44,4.35,2.64,2.71,3.14,4.49,-0.15,1.73,1.86,1.26,2.91,3.6,2.45,2.7,4.8
COc1cc2ncn(-c3cc(OCc4ccccc4C(F)(F)F)c(C(N)=O)s3)c2cc1OC,-0.1,3.23,7.03,-2.38,-1.47,2.54,3.46,3.3,5.56,4.32,-4.22,-2.49,-0.6,2.27,1.47,4.71,4.41,4.83,22.1,5.55
Cc1ccc(NC(=O)c2ccnc(N3CCCC3)c2)cc1-c1ccc(C(=O)NCC2CC2)cc1,5.72,4.6,7.16,-0.3,2.35,3.53,7.14,3.26,4.85,2.4,5.74,-1.99,-0.35,0.7,1.5,19.9,30.2,5.49,8.31,6.19
COc1cc2c(cc1Nc1nc(N3CCc4ccccc43)c3cc[nH]c3n1)N(C(=O)CN(C)C)CC2,4.08,3.43,2.99,2.17,3.69,0.15,3.74,1.34,7.08,2.95,5.32,-0.1,-1.1,1.24,1.57,1.99,0.18,1.84,3.15,4.35
